Test results published in PubChem BioAssay (NCI).
This is part of a sample that, as a whole, favours compounds with a hit. Of some 79,000 tested, about 15% had one in any assay. Activity calls are given as the source filed them. Rule as the data show it: active = growth inhibition above about 70%; inactive = the rest.

Experiment: NCI Yeast Anticancer Drug Screen. Data for the bub3 strain (AID 167)
Conditions: S. cerevisiae bub3 mutant strain, at 5.0 µM (retest, dose inferred, filed as 0.5), active compounds read high
Procedure, shortened: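 Screening used yeast with an engineered genetic alteration affecting cell cycle control. Compound-exposed cultures were compared with vehicle cultures, and reduced growth was taken as inhibition.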

Row | SMILES | growth inhibition
1 | S=C(S)NN1CCOCC1 | 85% (active)
2 | COc1cc2c3c(cccc3c1)C(=O)N(CCN(C)C)C2=O | 21% (inactive)
3 | COC(=O)C1=C(C)NC(C)=C(C(=O)OCCCN2CCC(c3ccccc3)(c3ccccc3)CC2)C1c1cccc([N+](=O)[O-])c1 (stereo not given) | 42% (inactive)
4 | c1ccc2c(c1)Oc1cccc3cccc-2c13 | -5% (inactive)
5 | CN(C)CCOc1ccc2c(c1)C/C(=C/c1ncc([N+](=O)[O-])n1C)C2=O | 6% (inactive)
6 | Cc1ccc(CCC2=CCCc3c2ccc2ccccc32)cc1 | 63% (inactive)
7 | CNC(=O)OCc1c(COC(=O)NC)c(-c2ccc(Cl)c(Cl)c2)n2c1CCC2 | 52% (inactive)
8 | Clc1ccccc1C1OC1c1ccccc1Cl (stereo not given) | 0% (inactive)
9 | O=[N+]([O-])c1cc(CCl)ccc1CCl | -17% (inactive)
10 | O=C1C=CC(=O)c2c(O)c(Nc3ccc(OC(F)(F)F)cc3)c(Cl)c(O)c21 | 26% (inactive)
11 | S=c1[nH]nc(Nc2ccc(Cl)cc2)s1 | -67% (inactive)
12 | Cn1ccnc1Oc1ccc(Cl)cc1 | -65% (inactive)
13 | BrCc1cccc2ccc3cccc(CBr)c3c12 | 4% (inactive)
14 | O=C1c2ccccc2-c2nc3ccccc3nc21 | 21% (inactive)
15 | CCCCCCCCCCCCCCCCCCNC | 50% (inactive)
16 | Oc1ccc(NCn2c(=S)sc3ccccc32)cc1 | 32% (inactive)
17 | O=C1C2CC[C@@H]3C(=O)C(Cl)(Cl)[C@@H]3CCC2C1(Cl)Cl (stereo not given in full) | -30% (inactive)
18 | CC[n+]1ccc2c(C)c3[nH]c4ccc(O)cc4c3c(C)c2c1 | -8% (inactive)
19 | Cc1ccc(-n2cc(-c3ccc(Cl)cc3)c(C#N)c2N)cc1 | -33% (inactive)
20 | CC(=O)[O][Bi]([c]1ccccc1)[c]1ccccc1 | 22% (inactive)

Row | SMILES | growth inhibition
21 | CC1=C(SCCO)C(=O)c2ccccc2C1=O | -19% (inactive)
22 | C/C(=N\O)C1CC2C=C(C#N)C1N(Cc1ccccc1)C2 (stereo not given) | -3% (inactive)
23 | CC(Br)C(=O)c1ccc2cc(Br)c3ccccc3c2c1 (stereo not given) | -10% (inactive)
24 | Nc1nc(-c2cccnc2)cc(-c2cc(-c3cccnc3)nc(N)n2)n1 | -17% (inactive)
25 | CC(C)=CC(=O)O[C@@H]1CC(C)(C)CC2C3=CCC4[C@]56CC[C@](O)(OC5)C(C)(C)C6CC[C@@]4(C)C3(C)CC[C@]21C(=O)O (stereo not given in full) | 25% (inactive)
26 | CCC(C)COC(=O)c1ccc(N=Cc2ccc(C=Nc3ccc(C(=O)OCC(C)CC)cc3)cc2)cc1 (stereo not given) | 3% (inactive)
27 | Oc1cccc2c(Cl)ccnc12 | 93% (active)
28 | O=C(O)c1cccc(-c2c3ccc(=O)cc-3oc3cc(O)ccc23)c1 | 53% (inactive)
29 | CN(CCc1ccccn1)c1ccc2c(c1)Cc1ccccc1-2 | -12% (inactive)
30 | Cc1cc(S(=O)(=O)/N=C(/NN)NNc2cccc(C(F)(F)F)n2)c(S)cc1Cl | -4% (inactive)
31 | O=C1C2C(C(=O)N1c1ccc(OCc3ccccc3)cc1)C1c3ccccc3C2C2CCCCN21 (stereo not given) | -5% (inactive)
32 | Nc1ccccc1CC(O)C(=O)O (stereo not given) | -17% (inactive)
33 | O=C(O)C1CCCCC1c1c2ccc(=O)c(O)c-2oc2c(O)c(O)ccc12 (stereo not given) | -7% (inactive)
34 | Cc1ccc2ccc(O)cc2c1 | 4% (inactive)
35 | O=C1C(=O)c2ccccc2C=C1[N+](=O)[O-] | -14% (inactive)
36 | COC(=O)c1ccc(NCC2=CC(=O)C=CC2=O)cc1O | 66% (inactive)
37 | C(CCSC1=NCCN1)CSC1=NCCN1 (tested in a mixture with another compound) | 5% (inactive)
38 | N#Cc1c(N)[nH]c2ccc(Sc3ccccc3)cc12 | 12% (inactive)
39 | CCNc1nnc(CSc2nc(-c3ccccc3)c(-c3ccccc3)[nH]2)s1 | 36% (inactive)
40 | CC[C@@]1(O)C(=O)OCc2c1cc1n(c2=O)Cc2cc3c(N)cccc3nc2-1 | -1% (inactive)

Same assay, conditions: S. cerevisiae bub3 mutant strain, at 11.0 µM, active compounds read high

Row | SMILES | growth inhibition
41 | S=C(S)NN1CCOCC1 | 31% (inactive)
42 | COc1cc2c3c(cccc3c1)C(=O)N(CCN(C)C)C2=O | -9% (inactive)
43 | COC(=O)C1=C(C)NC(C)=C(C(=O)OCCCN2CCC(c3ccccc3)(c3ccccc3)CC2)C1c1cccc([N+](=O)[O-])c1 (stereo not given) | 83% (active)
44 | c1ccc2c(c1)Oc1cccc3cccc-2c13 | -3% (inactive)
45 | CN(C)CCOc1ccc2c(c1)C/C(=C/c1ncc([N+](=O)[O-])n1C)C2=O | 10% (inactive)
46 | Cc1ccc(CCC2=CCCc3c2ccc2ccccc32)cc1 | -4% (inactive)
47 | CNC(=O)OCc1c(COC(=O)NC)c(-c2ccc(Cl)c(Cl)c2)n2c1CCC2 | -35% (inactive)
48 | Clc1ccccc1C1OC1c1ccccc1Cl (stereo not given) | -47% (inactive)
49 | O=[N+]([O-])c1cc(CCl)ccc1CCl | 46% (inactive)
50 | O=C1C=CC(=O)c2c(O)c(Nc3ccc(OC(F)(F)F)cc3)c(Cl)c(O)c21 | 1% (inactive)
51 | S=c1[nH]nc(Nc2ccc(Cl)cc2)s1 | -7% (inactive)
52 | Cn1ccnc1Oc1ccc(Cl)cc1 | 0% (inactive)
53 | BrCc1cccc2ccc3cccc(CBr)c3c12 | -8% (inactive)
54 | O=C1c2ccccc2-c2nc3ccccc3nc21 | -11% (inactive)
55 | CCCCCCCCCCCCCCCCCCNC | 32% (inactive)
56 | Oc1ccc(NCn2c(=S)sc3ccccc32)cc1 | 26% (inactive)
57 | O=C1C2CC[C@@H]3C(=O)C(Cl)(Cl)[C@@H]3CCC2C1(Cl)Cl (stereo not given in full) | 12% (inactive)
58 | CC[n+]1ccc2c(C)c3[nH]c4ccc(O)cc4c3c(C)c2c1 | -16% (inactive)
59 | Cc1ccc(-n2cc(-c3ccc(Cl)cc3)c(C#N)c2N)cc1 | 3% (inactive)
60 | CC(=O)[O][Bi]([c]1ccccc1)[c]1ccccc1 | 56% (inactive)

Row | SMILES | growth inhibition
61 | CC1=C(SCCO)C(=O)c2ccccc2C1=O | 5% (inactive)
62 | C/C(=N\O)C1CC2C=C(C#N)C1N(Cc1ccccc1)C2 (stereo not given) | -3% (inactive)
63 | CC(Br)C(=O)c1ccc2cc(Br)c3ccccc3c2c1 (stereo not given) | 3% (inactive)
64 | Nc1nc(-c2cccnc2)cc(-c2cc(-c3cccnc3)nc(N)n2)n1 | 0% (inactive)
65 | CC(C)=CC(=O)O[C@@H]1CC(C)(C)CC2C3=CCC4[C@]56CC[C@](O)(OC5)C(C)(C)C6CC[C@@]4(C)C3(C)CC[C@]21C(=O)O (stereo not given in full) | 81% (active)
66 | CCC(C)COC(=O)c1ccc(N=Cc2ccc(C=Nc3ccc(C(=O)OCC(C)CC)cc3)cc2)cc1 (stereo not given) | 6% (inactive)
67 | Oc1cccc2c(Cl)ccnc12 | 98% (active)
68 | O=C(O)c1cccc(-c2c3ccc(=O)cc-3oc3cc(O)ccc23)c1 | 49% (inactive)
69 | CN(CCc1ccccn1)c1ccc2c(c1)Cc1ccccc1-2 | 13% (inactive)
70 | Cc1cc(S(=O)(=O)/N=C(/NN)NNc2cccc(C(F)(F)F)n2)c(S)cc1Cl | -3% (inactive)
71 | O=C1C2C(C(=O)N1c1ccc(OCc3ccccc3)cc1)C1c3ccccc3C2C2CCCCN21 (stereo not given) | -1% (inactive)
72 | Nc1ccccc1CC(O)C(=O)O (stereo not given) | 9% (inactive)
73 | O=C(O)C1CCCCC1c1c2ccc(=O)c(O)c-2oc2c(O)c(O)ccc12 (stereo not given) | 12% (inactive)
74 | Cc1ccc2ccc(O)cc2c1 | 14% (inactive)
75 | O=C1C(=O)c2ccccc2C=C1[N+](=O)[O-] | 1% (inactive)
76 | COC(=O)c1ccc(NCC2=CC(=O)C=CC2=O)cc1O | 20% (inactive)
77 | C(CCSC1=NCCN1)CSC1=NCCN1 (tested in a mixture with another compound) | 94% (active)
78 | N#Cc1c(N)[nH]c2ccc(Sc3ccccc3)cc12 | 6% (inactive)
79 | CCNc1nnc(CSc2nc(-c3ccccc3)c(-c3ccccc3)[nH]2)s1 | -23% (inactive)
80 | CC[C@@]1(O)C(=O)OCc2c1cc1n(c2=O)Cc2cc3c(N)cccc3nc2-1 | -26% (inactive)
